Screening data (PubChem BioAssay)
An excerpt weighted towards active compounds, which were near 1.9% of everything screened.
NCF1 inh: p47phox/p22phox peptide binding inhibitors, primary screen, biochemical, uHTS, NADPH oxidase regulatory subunit | Neutrophil cytosol factor 1 (Homo sapiens), P14598 | fluorescence polarization, 2 h | inhibition, % at 24.7 µM | 0.53% of 220,000 active | AID 1274, 2008;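 active = inhibition above about 30%, limit read from the data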;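 also: 0% = p47phox with labelled peptide and 100% = labelled peptide alone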
14-3-3 Bad inh: inhibitors of 14-3-3 zeta/Bad binding, primary screen, biochemical, TR-FRET, bovine 14-3-3 zeta; inhibition, % at 21.7 µM; 14-3-3 protein zeta/delta (Bos taurus), P63103; AID 781, 2007; 0.71% of 220,000 active; TR-FRET 14-3-3zeta/Dy647-pBad peptide displacement, 1 h;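 active = inhibition above about 70%, limit read from the data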;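 also: 0% = full 14-3-3 plus peptide FRET controls and 100% = background without 14-3-3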
Target sequence (P63103 whole entry, looked up): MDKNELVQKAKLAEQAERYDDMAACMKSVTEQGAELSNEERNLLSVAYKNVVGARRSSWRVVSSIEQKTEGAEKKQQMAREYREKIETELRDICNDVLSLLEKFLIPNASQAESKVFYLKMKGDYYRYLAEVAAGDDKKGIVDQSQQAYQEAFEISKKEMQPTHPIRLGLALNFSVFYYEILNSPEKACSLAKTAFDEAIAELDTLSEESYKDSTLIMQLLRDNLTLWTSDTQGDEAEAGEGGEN
HMGR II inh: inhibitors of E. faecalis class II HMGR, primary screen, biochemical, Enterococcus faecalis | HMG-CoA reductase (Enterococcus faecalis, mvaE) | AID 1066, 2008 | purified E. faecalis HMGR, NADPH absorbance 340 nm kinetic | inhibition, % at 10 µM | 0.41% of 190,000 active;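 active = inhibition above a set limit, the median over all tested compounds plus 3 SD, cut at about 9.5% in these data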;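 also: enzyme runs in reverse so mevalonate oxidation gives rising NADPH absorbance; 0% = complete reaction with DMSO and 100% = background rate lacking mevalonate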
dFosB act-1: activators of delta FosB homodimer, primary screen, biochemical, fluorescence polarization, TAMRA-CDK5 oligo, single point; AID 493131, 2011; purified delta FosB; percent of positive-control signal above neutral wells; 0.99% of 340,000 active; Protein FosB (Mus musculus), P13346; activation, % at 25 µM;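 active = mean activation above about 17%, with every replicate also reaching it, limit read from the data, passing the limit was not always enough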
dFosB act-2: activators of mouse delta FosB DNA binding, confirmation, biochemical, fluorescence polarization, TAMRA-CDK5 oligo, cherry-picked samples | 2,400 tested, under 10 active | shares compounds with dFosB act-1 | purified delta FosB; normalised: neutral wells 0, positive control 100 | activation, % at 24.9 µM;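 active = highest replicate activation at or above 34% and every replicate reaching that threshold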;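 also: higher polarization means more probe DNA bound by delta FosB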
Numbers without * were called inactive.

What do the screens show for `Cc1cccc(N(CC(N)=O)C2SC(=O)N(c3ccccc3)C2=O)c1` (stereo not drawn)?
NCF1 inh: -5; 14-3-3 Bad inh: 6; HMGR II inh: 1; dFosB act-1: inconclusive

How did COC(=O)c1cc(NC(=O)c2ccc(Cn3cc(Cl)cn3)o2)cc(C(=O)OC)c1 do in these assays?
NCF1 inh: 0; 14-3-3 Bad inh: 18; HMGR II inh: -6; dFosB act-1: 21*; dFosB act-2: -1

What do the screens show for `COc1ccc(C(=O)Nc2ccnn2C2CCN(C3CCC3)CC2)cc1`?
dFosB act-1: -12

Results for O=[N+]([O-])CC(c1ccccc1)P(=O)(c1ccccc1)c1ccccc1 (stereo not drawn) ?
dFosB act-1: 9

Results for O=C(/C=C/c1ccccc1)NC(=S)Nc1ccccc1C(=O)NC1CCCCC1 ?
NCF1 inh: -1; 14-3-3 Bad inh: -11; HMGR II inh: 6; dFosB act-1: 39*; dFosB act-2: -4

What do the screens show for `O=C(CSCc1ccc(Cl)cc1)N/N=C/c1c(Cl)cccc1Cl`?
NCF1 inh: -15; 14-3-3 Bad inh: -24; HMGR II inh: -2; dFosB act-1: 27*; dFosB act-2: 1

Results for CCOc1ccc(CNC(=O)Cn2nc(C)c3c(C)n(-c4ccc(C)cc4)nc3c2=O)cc1 ?
dFosB act-1: 59*; dFosB act-2: 6

How did O=C(O)c1ccccc1OC(C(=O)Nc1cc(Cl)cc(Cl)c1)c1ccccc1 (stereo not drawn) do in these assays?
dFosB act-1: 36*; dFosB act-2: 0

How did COc1ccc(C(=O)N/N=C/c2cn[nH]c2-c2ccc(OC)cc2OC)cc1 do in these assays?
NCF1 inh: -14; 14-3-3 Bad inh: 0; HMGR II inh: -4; dFosB act-1: 17*; dFosB act-2: 4

Results for Cc1ccc(Nc2nc(Nc3ccc(C)cc3)nc(SC3=NCCS3)n2)cc1 ?
NCF1 inh: -4; 14-3-3 Bad inh: 11; HMGR II inh: 1; dFosB act-1: 26*; dFosB act-2: 5

How did Cc1ccc(Sc2cc(Cl)nc(N)n2)cc1 do in these assays?
NCF1 inh: -7; 14-3-3 Bad inh: -7; HMGR II inh: -4; dFosB act-1: 58*; dFosB act-2: 3

Results for Cc1ccc(NC(=O)Cn2nc(C)c([N+](=O)[O-])c2C)cc1Cl ?
NCF1 inh: -12; 14-3-3 Bad inh: -1; HMGR II inh: 3; dFosB act-1: 28*; dFosB act-2: 0

Results for CCc1ccc(/C=C2/Sc3ccccc3N(CC(=O)NCCCN3CCOCC3)C2=O)cc1 ?
dFosB act-1: -4

How did COc1ccc(-c2[nH]ncc2/C=N/NC(=O)c2ccc(Br)cc2)c(OC)c1 do in these assays?
NCF1 inh: -33; 14-3-3 Bad inh: 6; HMGR II inh: 2; dFosB act-1: 8

What do the screens show for `Cc1ccc(C(CC(=O)c2ccc(Cl)cc2)C(=O)O)cc1` (stereo not drawn)?
NCF1 inh: 1; 14-3-3 Bad inh: -7; HMGR II inh: 1; dFosB act-1: 1

Results for Cc1cc(C)cc(NC(=O)[C@H](Cc2c[nH]c3ccccc23)NC(=O)[C@@H]2Cc3ccccc3CN2)c1 ?
dFosB act-1: -5

How did CC(C)NC(=O)c1ccc2c3n(nc2c1)-c1ccc(Cl)cc1CO3 do in these assays?
NCF1 inh: 1; 14-3-3 Bad inh: -4; dFosB act-1: -6

How did CCOc1ccc(C(=O)CCC(=O)NCC(=O)OCc2ccccc2)cc1OCC do in these assays?
dFosB act-1: -15

How did C=CCn1c(COc2ccccc2F)nnc1SCC(=O)Nc1cc(C)on1 do in these assays?
NCF1 inh: -18; 14-3-3 Bad inh: -1; HMGR II inh: 4; dFosB act-1: 18*; dFosB act-2: inconclusive

Results for O=C(Nc1nccs1)c1cc(-c2ccccn2)nc2c(Cl)cccc12 ?
dFosB act-1: 39*; dFosB act-2: 4

How did CCCC(=O)NCCCCNC(=O)CCC do in these assays?
NCF1 inh: -10; 14-3-3 Bad inh: -1; HMGR II inh: 0; dFosB act-1: 2
